CHX counter: counter-screen for Shiga toxin inhibitors: cycloheximide protein synthesis inhibition; cell reporter, cycloheximide protein synthesis inhibition counterscreen; max response, %; 12% of 300,000 active; AID 2314; in the data active = max response mostly above about 13%, no sharp cut-off; inactive = mostly below about 14%; note: read at 38.3 µM for the half of the compounds with a filed dose
LmPK inhibitor: blocks Leishmania mexicana pyruvate kinase activity | Q27686 | purified LmPK, Kinase-Glo ATP luminescence, 1 h | Potency, µM (titrated, usually from 57.5 µM), hits mostly inhibitors | 0.37% of 290,000 active | AID 1721
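Purified LmPK (0.1 nM) converted ADP (0.1 mM) to ATP with PEP (0.5 mM) in imidazole buffer pH 7.2 with KCl and MgCl2, 1 h at room temperature. ATP was read by Kinase-Glo luminescence; data normalized to uninhibited and no-enzyme controls.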
Giardia FBPA inh: inhibitors of Giardia lamblia fructose-1,6-bisphosphate aldolase. Potency, µM (highest dose often 59.6 µM), usual class: inhibitors. A8B2U2. purified Giardia FBPA. 0.71% of 290,000 active; note: nearly all actives have a fitted effect of over 55% in size
Target sequence (A8B2U2 whole entry, looked up): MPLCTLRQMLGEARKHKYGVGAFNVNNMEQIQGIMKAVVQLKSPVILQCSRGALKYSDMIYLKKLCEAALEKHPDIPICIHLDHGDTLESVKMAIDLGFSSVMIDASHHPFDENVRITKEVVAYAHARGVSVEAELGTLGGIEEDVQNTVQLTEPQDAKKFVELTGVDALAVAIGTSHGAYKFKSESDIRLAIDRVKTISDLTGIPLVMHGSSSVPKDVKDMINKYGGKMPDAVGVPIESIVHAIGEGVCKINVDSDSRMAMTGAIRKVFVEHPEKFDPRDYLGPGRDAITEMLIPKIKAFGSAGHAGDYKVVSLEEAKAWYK
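Giardia FBPA (40 nM reagent) was preincubated 10 min at RT with compound (up to 57.5 uM final), then substrate plus GAPDH/TPI/NAD/arsenate coupling system with diaphorase/resazurin was added; resorufin fluorescence (525/598 nm) was read after 20 min.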
RE007 growth inh: less growth of the S. pombe RE007 Vpr strain; S. pombe RE007 Vpr strain, BacTiter-Glo ATP luminescence, 24 h; Potency, µM (series often up to 92.2 µM), most hits filed as inhibitors; 0.21% of 360,000 active; active = well fitted falling curve with a large enough effect; inconclusive = small, poorly fitted or top-dose-only effect; inactive = no such curve, though single readings can be large or run the other way; note: nearly all actives have a fitted effect of over 50% in size
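Fission yeast strain RE007, carrying one chromosomally integrated HIV-1 vpr copy, was seeded at OD 0.01 in PMG+AL medium with 23 nL pinned compound. After 24 h at 30 °C and 99% humidity, viability was read by BacTiter-Glo luminescence.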
Tb PYK inh: inhibitors of Trypanosoma brucei pyruvate kinase | Q57TT1 | Potency, µM (doses to about 76.8 µM), most hits filed as inhibitors | 0.12% of 410,000 active | AID 624173 | TbPYK enzyme, Kinase-Glo Plus ATP luminescence, 45 min; note: nearly all actives have a fitted effect of over 50% in size
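ADP (130 uM final) triggers the TbPYK reaction after compound addition; incubation is 45 min at room temperature. Kinase-Glo Plus is then added and luminescence imaged. Normalized data are fitted to concentration-effect curves.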
Shiga inhibitor: blocks Shiga toxin action in Vero cells | Vero cells, Shiga toxin protein synthesis inhibition reporter | inhibition, % at 38.7 µM | 9.2% of 290,000 active; in the data active = inhibition mostly above about 28%, no sharp cut-off; inactive = mostly below about 43%
Each line names hits and unclear results; the compound was inactive in the other large screens. This excerpt belongs to a sample that is enriched for hits. Unless noted, calls come from the whole dose curve; as a rule, active = well fitted curve in the direction sought with a large enough effect; inconclusive = small, poorly fitted or top-dose-only effect, or another doubt; inactive = no such curve, though single readings can be large; an effect the other way counts as inactive or inconclusive.

CC1(C(=O)Nc2ccc3ccccc3c2)CC1(Br)Br (stereo unspecified)	CHX counter 29, Shiga inhibitor 65
O=C1Nc2ccc(Cl)cc2C12Nc1ccccc1-c1nnc(SCc3ccccc3F)nc1O2 (stereo unspecified)	CHX counter 28
Cc1cc(C(=O)Nc2cccc3ccccc23)co1	CHX counter 14 (no result: Giardia FBPA inh)
Cc1ccc(NC(=O)C2C3/C=C\CCCCC32)cc1C (stereo unspecified)	CHX counter 37.1 (no result: Giardia FBPA inh)
CO/N=C/c1ccc(Oc2ccc(C)cc2)c([N+](=O)[O-])c1	CHX counter 43
COc1ccc(-c2nc(NC(=O)c3[nH]c(C)c(C(C)=O)c3C)sc2C)cc1	Shiga inhibitor 68
CCCCNC(=O)CCC(=O)Nc1ccc2nc(N3CCC(C)CC3)cc(C)c2c1	CHX counter 30, Shiga inhibitor 55
CC(=Nc1ccc(C)c(C)c1)C1=C(O)CSC1=O	CHX counter 23, RE007 growth inh inconclusive
Cc1ccc(N2CC(NC(=O)c3cc4ccccc4o3)CC2=O)cc1 (stereo unspecified)	none (no result: CHX counter, LmPK inhibitor, Giardia FBPA inh, RE007 growth inh, Shiga inhibitor)
Oc1ccc(/C=N/Nc2ncc(Cl)cc2Cl)cc1	CHX counter 50, Shiga inhibitor 111
CC(=O)c1ccc(NC(=O)CSc2nnc(N)s2)cc1	none (no result: CHX counter, LmPK inhibitor, Giardia FBPA inh, RE007 growth inh, Shiga inhibitor)
O=C(Nc1cccc(C(F)(F)F)c1)c1scc2c1OCCO2	CHX counter 38
COc1ccc(CCC(=O)NCCS(=O)(=O)N2CCN(c3ccc(OC)cc3)CC2)cc1	none
O=C(O)c1cnn(-c2nc(-c3ccc(Cl)cc3)cs2)c1C(F)(F)F	CHX counter 53, Shiga inhibitor 82
COc1cc(/C=N/NC(=O)CN2CCCCC2)ccc1OCc1ccccc1	CHX counter 28, Shiga inhibitor active
COc1ccc(-c2c(C(=O)c3ccccc3)[nH]c(N)c2C(=O)NCc2ccccc2)cc1OC	none (no result: CHX counter, LmPK inhibitor, Giardia FBPA inh, Shiga inhibitor)
Cc1ccc(NS(=O)(=O)c2ccc(-c3cc(C)no3)cc2)c(C)c1	none (no result: CHX counter, LmPK inhibitor, Giardia FBPA inh, RE007 growth inh, Shiga inhibitor)
Cc1ccc2c(C)c(C(=O)N3CCCC(C(N)=O)C3)oc2c1C (stereo unspecified)	CHX counter 27, Shiga inhibitor 72
Cc1ccccc1NS(=O)(=O)c1cccc(-c2nnc(-c3ccccc3)o2)c1	none (no result: Tb PYK inh)
Cc1cc(NC(=O)c2cc3ccccc3o2)ccc1NC(=O)c1ccccc1	CHX counter 13
CCOc1ccc(N(C(=O)c2ccc(OC)cc2)S(=O)(=O)c2ccc3c(c2)n(C)c(=O)n3C)cc1	none (no result: CHX counter, LmPK inhibitor, Giardia FBPA inh, RE007 growth inh, Shiga inhibitor)
O=C(NCc1ccccc1F)C(c1ccccc1)c1ccccc1	none
N#CCCCSc1ncccc1-c1nc2ccccc2[nH]1	CHX counter 28
CCOc1ccc(N=Cc2c(O)cc(C)oc2=O)cc1	none
CCn1c(=N)c(C(=O)NC2CCCC2)cc2c(=O)n3ccccc3nc21	none (no result: CHX counter, LmPK inhibitor, Giardia FBPA inh, RE007 growth inh, Shiga inhibitor)
CNC(=O)c1cnn(-c2nc(-c3ccc(OC)cc3)cs2)c1C(F)(F)F	none
CCC(C)N(C(=O)c1csnn1)C(C(=O)NC1CCCC1)c1ccccc1F (stereo unspecified)	none
Cc1cc(C(=O)CN2C(=O)c3ccccc3C2=O)c(C)n1C1CC1	CHX counter 23
CNc1cc(-c2ccc(CC#N)cc2)ncn1	none (no result: CHX counter, LmPK inhibitor, Giardia FBPA inh, Shiga inhibitor)
CCCc1cc(=O)[nH]c(SCC(=O)Nc2nc3ccc(OCC)cc3s2)n1	CHX counter 14, Shiga inhibitor 52
CCOC(=O)c1ccc(NC(=O)CSCc2ccco2)cc1	CHX counter 13, Shiga inhibitor 32
Cc1oc2ccc(O)c(CN3CCN(C)CC3)c2c1C(=O)Nc1ccccc1	none (no result: CHX counter, LmPK inhibitor, Giardia FBPA inh, RE007 growth inh, Shiga inhibitor)
Cc1nn(CC(=O)Nc2ccc(N3CCOCC3)cc2)c(C)c1Br	none
Cc1cc(SCc2cccc([N+](=O)[O-])c2)nc(=O)[nH]1	none (no result: Giardia FBPA inh)
O=C(CN1CCOCC1)Nc1nc2ccc(Br)cc2s1	none (no result: Tb PYK inh)
COc1ccc(COC(=O)N/N=C2/C[C@@H](O)[C@@H](O)[C@@H]3[C@H]4C(=O)N(c5ccc(F)cc5F)C(=O)[C@@H]4CC[C@H]23)cc1	none (no result: CHX counter, LmPK inhibitor, RE007 growth inh, Tb PYK inh, Shiga inhibitor)
Cn1c(Cl)c(C(=O)Nc2ccccc2)c2ccccc21	CHX counter 23, Shiga inhibitor 41
N#CCCN(C(=O)COc1ccc(Cl)cc1Cl)c1ccccc1	CHX counter 19
COc1ccc(NCc2nc3ccccc3n2CCOc2ccc(C)cc2)cc1	CHX counter 28, RE007 growth inh inconclusive, Shiga inhibitor 47
CC(C)CC(=O)Nc1ccc(Nc2ccccc2)cc1	Shiga inhibitor 36
Cn1ccc(C(=O)Nc2sc3c(c2C(N)=O)CCCCC3)n1	CHX counter 57, Tb PYK inh inconclusive, Shiga inhibitor 99 (no result: Giardia FBPA inh)
N#C/C(=C\c1cccs1)C(=O)NCc1ccco1	CHX counter 39, Shiga inhibitor 56
CCc1ccc(NC(=O)c2ccc(F)c(S(=O)(=O)N3CCN(c4cc(C)ccc4C)CC3)c2)cc1	none (no result: CHX counter, LmPK inhibitor, Giardia FBPA inh, RE007 growth inh, Shiga inhibitor)

High-throughput results as filed in PubChem BioAssay.
